GLP-1R agonist: GLP-1 receptor (human) agonism; Potency, µM (series often up to 45.6 µM), for the others: top-dose activation, actives largely listed as activators; HEK293 GLP-1R CRE-luciferase, luminescence, 4-6 h; cells express a hypersensitive GLP-1R form; 0.007% of 380,000 active; P43220; AID 624172; further: % of control where 0% means no effect
Target sequence (P43220 whole entry, looked up): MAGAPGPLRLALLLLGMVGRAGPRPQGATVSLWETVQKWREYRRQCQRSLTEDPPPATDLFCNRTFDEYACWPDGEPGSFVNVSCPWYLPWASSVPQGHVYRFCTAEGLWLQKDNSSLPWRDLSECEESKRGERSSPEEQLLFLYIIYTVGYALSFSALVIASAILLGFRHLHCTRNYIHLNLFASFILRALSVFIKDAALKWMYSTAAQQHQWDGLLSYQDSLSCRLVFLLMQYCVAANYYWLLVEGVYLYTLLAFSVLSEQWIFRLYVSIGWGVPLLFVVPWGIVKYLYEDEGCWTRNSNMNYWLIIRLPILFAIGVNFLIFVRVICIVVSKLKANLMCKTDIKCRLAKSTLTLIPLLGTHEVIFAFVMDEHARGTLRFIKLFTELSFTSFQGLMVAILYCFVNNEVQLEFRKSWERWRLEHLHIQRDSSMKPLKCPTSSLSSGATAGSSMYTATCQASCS
RGS4 inh: blocks human RGS4-accelerated GTP hydrolysis. Transcreener GDP fluorescence polarization, RGS4-accelerated GTP hydrolysis. Potency, µM (series often up to 114 µM), without a hit: at the highest dose activity change, negative = inhibition, most hits filed as inhibitors. 0.039% of 390,000 active. AID 504845; further: on the % scale 0 is the no-effect control and ±100 the full control effect; nearly all actives have a fitted effect of over 75% in size
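MLSMR compounds (23 nl, pin-transferred) preincubated 10 min at room temperature with a 500nM (2x) first reagent, then RGS4 at 900nM (2x) plus Transcreener GDP mix added; fluorescence polarization (620/688 nm) read before and after 90 min at 30 °C.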
PTHR1 ag: agonists of human PTHR1 parathyroid hormone receptor; HEK293 GP2 PTHR1 cells, GloSensor cAMP luminescence, 1 h; Potency, µM (top dose mostly 115 µM), without a hit: top-dose activation, most hits filed as activators; 0.075% of 410,000 active; AID 743266; further: nearly all actives have a fitted effect of over 55% in size
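HEK-293-derived GP2 cells expressing PTHR1 and a GloSensor cAMP reporter, 3,000/well, plated overnight, given luciferin plus IBMX (each 0.5 mM as added) for 1 h at 37 °C, then compound for 1 h at 37 °C. Luminescence was read after 15 min at room temperature.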
GLP1R cytotox: cytotoxicity in counter-screen for GLP-1R inverse agonists; AID 624418; HEK293 cAMP-luciferase reporter cells, luminescence, 24 h; 0.13% of 410,000 active; Potency, µM (doses to about 38.3 µM), without a hit: at the highest dose activity change, negative = inhibition, hits mostly inhibitors;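 further: loss of luciferase light is scored as toxicity; on the % scale 0 is the no-effect control and ±100 the full control effect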
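A 23 nL compound transfer followed 12 hours of cell culture at 37 deg C; exposure then lasted 24 hr. Luciferase assay detection reagent was dispensed and plates read for luminescence after a 12 min room-temperature wait.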
GLP1R inv ag: inverse agonists of human GLP-1 receptor. P43220. HEK293 GLP-1R CRE-luciferase, luminescence, 24 h; GLP-1R form is constitutively active. Potency, µM (series often up to 38.3 µM), without a hit: at the highest dose activity change, negative = inhibition, hits mostly inhibitors. 1.6% of 410,000 active; further: on the % scale 0 is the no-effect control and ±100 the full control effect; nearly all actives have a fitted effect of over 55% in size
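Stable HEK293 clone (constitutively active GLP-1R + cAMP-response luciferase); 200 cells/uL plated, 12 h pre-culture, compound 24 hr, 37 deg C/5% CO2; detection reagent 12 min RT; luminescence.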
* marks the source's active call; other numbers are inactive results; i = inactive; ? = inconclusive; / = no result given; [ ] = remark or other dose. Sampled rows, rich in hits. Any-hit rate of the full collection: about 1.7%. The call rests on the fitted dose curve; in most records, active means well fitted curve in the direction sought with a large enough effect; inconclusive means small, poorly fitted or top-dose-only effect, or another doubt; inactive means no such curve, though single readings can be large; an effect the other way counts as inactive or inconclusive. Potency means the concentration at half of the fitted maximal effect.

SMILES	GLP-1R agonist	RGS4 inh	PTHR1 ag	GLP1R cytotox	GLP1R inv ag
Cc1onc(-c2ccccc2Cl)c1C(=O)NCc1nc(-c2ccc(C(F)(F)F)cc2)no1	13.9%	27.9%	-8.0%	16.1%	10µM*
COc1ccc(C(CCNCc2ccc(OC(C)C)cc2)c2ccccc2OC)cc1 (stereo not given)	-6.6%	4.0%	-32.6%	?	?
c1ccc2cc(CSCc3nc4ccccc4[nH]3)ccc2c1	-2.3%	2.2%	-17.0%	?	10µM*
CCOC(=O)c1cc2c(=O)n3ccccc3nc2n(CC2CCCO2)c1=NC(=O)c1cccc(C)c1 (stereo not given)	/	20.8%	-6.6%	81.7%	1.3%
CC(C)(C)c1ccc(C(O)c2ncc(-c3cccc(F)c3)[nH]2)cc1 (stereo not given)	2.0%	/	-96.7%	-12.6%	?
O=C(CC(=O)c1ccccn1)c1ccccc1	-6.2%	?	-33.5%	-33.8%	?
CSc1cccc(NC(=S)N(CCC(C)C)C2CCN(C(C)C)CC2)c1	-2.3%	5.6%	i	?	8.91µM*
COc1ccc(OC)c(NC(=O)c2cc3c(=O)oc4ccccc4c3s2)c1	0.6%	3.9%	-18.6%	-1.1%	6.2%
CCOC(=O)C1CCN(c2nc3ccccc3nc2C(C#N)C(=O)OCCOC)CC1 (stereo not given)	9.0%	-1.5%	-0.4%[57.5 µM]	0.8%	-20.7%
O=S(=O)(c1ccccc1)N1CCC(O)(CSc2ccccc2)CC1	14.3%	32.0%	-18.3%	6.1%	10µM*
c1ccc2c(c1)CC(N1CCCCC1)c1ccccc1S2 (stereo not given)	-0.7%	-16.3%	-20.6%	4.5%	-11.0%
Cc1ccc(N2C(=O)N3[C@H](c4ccc(F)cc4)[C@@H]4C(=O)N(C5CCCCC5)C(=O)[C@@H]4[C@]3(Cc3ccccc3)C2=O)cc1	-0.2%	-3.9%	-9.1%	-1.3%	?
CCc1cc(C(=O)OC)c(NC(=O)CN2CCN(C(=O)c3ccco3)CC2)s1	9.5%	5.5%	-77.3%	7.8%	10.4%
O=C(CCCC(=O)OCC(=O)c1ccc(Cl)cc1)NC1CCCCC1	-9.2%	-13.9%	i	1.4%	11.2%
COc1cccc(NC(=O)Nc2ccc(C(C)(C)C)cc2)c1	8.9%	7.6%	-30.1%	-30.8%	6.31µM*
NC(=S)N=Nc1c(O)n(Cc2ccccc2)c2ccccc12	-0.8%	2.2%	i	?	?
O=C(CSc1nc(-c2ccc(Cl)cc2)cs1)Nc1cccc([N+](=O)[O-])c1	-1.8%	-6.9%	-45.0%	-3.6%	10µM*
CCOC(=O)CC1COCCN1C(=O)c1ccc2oc(Cc3ccccc3)nc2c1 (stereo not given)	1.3%	-8.1%	-7.7%	5.6%	-3.7%
Cc1ccc(NC(=O)c2ccc(NC(=O)CCS(=O)(=O)c3cccs3)cc2)cc1F	/	1.8%	-15.8%	-15.1%	-16.2%
COc1cccc(NC(=O)NCCc2ccc(Cl)cc2)c1	9.9%	-16.0%	i	1.5%	10µM*
O=C(CSc1nnc(Nc2ccccc2F)s1)Nc1cccc(S(=O)(=O)N2CCCCC2)c1	7.2%	-29.7%	-32.5%	-4.9%	10µM*
O=C(CN1CCN(C(=O)c2cccc(S(=O)(=O)N3CCCC3)c2)CC1)Nc1cccc(F)c1	5.4%	-1.0%	-9.7%	-18.8%	-14.2%
CCC(Oc1ccccc1)C(=O)NC1CCCCCC1 (stereo not given)	0.1%	-4.9%	-14.4%	13.4%	10µM*
O=C(OCC(=O)c1ccc(Cl)s1)c1cncc(Br)c1	1.6%	-0.8%	i	-6.5%	-0.7%
COc1ccc(N2CCN(S(=O)(=O)CCNC(=O)Cc3ccc(-c4ccccc4)cc3)CC2)cc1	/	12.5%	28.2µM*	6.8%	9.0%
Cc1cn([C@H]2C[C@H](O)[C@@H](CCC(=O)NCc3ccco3)O2)c(=O)[nH]c1=O	-2.6%	25.5%	-9.7%	1.6%	4.7%
Cc1ccc(S(=O)(=O)N(CC(=O)Nc2ccccc2C(=O)O)c2cccc(Cl)c2C)cc1	-9.6%	-23.2%	-4.4%	-16.4%	8.91µM*
